Sampled rows, rich in hits. Any-hit rate of the full collection: about 8%.
Marburg entry inh: blocks Marburg virus binding to or entry into cells. Marburg virus pseudotyped entry inhibition, cell reporter. AID 540276. Potency, µM (top dose mostly 37.8 µM), hits mostly inhibitors. actives 1.8% (n = 300,000); calls by dose curve; tested in HEK293 cells
HCMV antiviral: human cytomegalovirus inhibition | HFF cells, HCMV-luciferase reporter, 72 h; active compounds read low | AID 1259415 | activity change, negative = inhibition, % at 57.5 µM | actives 4.5% (n = 410,000); in the data active = activity change below about -60%; inconclusive = no clear call, values can overlap the other calls; inactive = above about -39%
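Inhibition of viral replication was scored as loss of reporter luminescence in HFFs infected with HCMV-luciferase (MOI 1 PFU/cell) for 72 h; compounds tested at 2 doses, normalized to buffer and Salinomycin controls.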
SARS PLP yeast: SARS-CoV PLP inhibition in yeast; S. cerevisiae expressing SARS-CoV PLpro, growth rescue; Potency, µM (top dose mostly 32.9 µM), most hits filed as activators; actives 0.19% (n = 330,000); calls by dose curve; note: nearly all actives have a fitted effect of over 55% in size
HCV inhibitor: blocks hepatitis C virus; actives 3.4% (n = 340,000); Potency, µM (titrated, usually from 41.8 µM), usual class: inhibitors; Huh7.5.1 HCVcc-Cre infection, luciferase reporter, 44 h; active = well fitted inhibition curve with a large enough effect; inconclusive = small, poorly fitted or top-dose-only effect, or another doubt; inactive = no such curve, though single readings can be large or run the other way
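Cells (1,000/well) were plated 4 h before compound, then infected with HCVcc-Cre virus (~0.5 moi). After 44 h further culture, infection was read as luciferase luminescence following a 15 min substrate incubation at room temperature.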
Lassa entry inh: blocks Lassa virus binding to or entry into cells; Lassa virus pseudotype entry inhibition, cell reporter; Potency, µM (titrated, usually from 37.9 µM), hits mostly inhibitors; actives 1.2% (n = 300,000); AID 540256; calls by dose curve; tested in HEK293 cells; note: nearly all actives have a fitted effect of over 50% in size
FMDV antiviral: foot and mouth disease virus antiviral activity; Potency, µM (top dose mostly 57.9 µM), hits mostly inhibitors; actives 1.2% (n = 410,000); FMDV antiviral cell-based qHTS; calls by dose curve; tested in HEK293T cells; note: read-out not given here; nearly all actives have a fitted effect of over 45% in size
Numbers stand for hits; – = inactive; ? = inconclusive; · = no result shown; ! = not active in a repeat; [ ] = another dose, or the depositor's remark.

SMILES	Marburg entry inh	HCMV antiviral	SARS PLP yeast	HCV inhibitor	Lassa entry inh	FMDV antiviral
CCOc1ccc2ncc3c(-c4ccc(C)cc4)nn(-c4cccc(F)c4)c3c2c1	–	–	·	·	–	–
CCC(C)Oc1cccc(C(=O)Nc2ccccc2N2CCOCC2)c1 (stereo unspecified)	–	–	–	7.1µM	?	–
Cc1ccc(NC(=O)Nc2ccc3c(c2)nc(C)n3C)cc1	11.2µM	–	–	?	?	–
O=C(Nc1ccc(C(=O)OC2CCCCC2)cc1)c1ccncc1	?	-78	–	?	?	–
COCC(COS(N)(=O)=O)Cc1ccccc1 (stereo unspecified)	·	–	–	–	·	–
O=C(CSc1ccc(Cl)cc1)Nc1ncccn1	–	–	–	–	–	–
CC1=C(C(=O)Nc2cccc(C(=O)NC(C)c3ccccc3)c2)SCCO1 (stereo unspecified)	·	–	–	–	·	–
Cc1ccc2c(C(=O)CN3CCC(C(N)=O)CC3)c(C)[nH]c2c1	·	·	–	·	·	·
COc1nc(NC(=O)c2ccc(F)cc2)nc(OC)c1-c1ccccc1	?	-64	–	?	·	–
C[C@H]1CC[C@H]2C(=O)N(Cc3cccc([N+](=O)[O-])c3)C[C@H](O)CN2[C@H]1c1cccc(Br)c1	–	·	·	·	?	·
CCC(=O)Nc1cc(ON=C(C)C)cc([N+](=O)[O-])c1	?	–	–	?	–	–
Fc1ccc(CN2CCN3CCCC3C2C2CCCCC2)cc1F (stereo unspecified)	?	–	–	–	13µM	?
CCc1c(C)sc2c1CCN(Cc1ccc(F)cc1)C2c1ccccc1 (stereo unspecified)	·	-98	·	·	?	–
CC=CCCN1C=C(C(C)=O)C(c2ccccc2)NC1=O (stereo unspecified)	–	·	·	·	·	·
COC(=O)c1cn(C(=O)c2ccc(C)cc2C)c2ccccc12	?	–	–	?	?	–
COc1ccc(C(CC(=O)N2CCCC2)c2c(OC)cc(OC)c3ccc(=O)oc23)cc1 (stereo unspecified)	·	–	–	2.8µM	·	–
Cc1cc(C)c(S(=O)(=O)N2CCC(N3CCN(Cc4ccc(F)cc4)C(=O)C3=O)CC2)c(C)c1	·	–	·	·	–	–
COc1ccc(/C=C2\SC(=S)N(CCC(=O)Nc3ccc(C(=O)O)cc3)C2=O)cc1OC	–	·	–	–	?	–
CN(C)c1ccc(N=Nc2ccccc2C(=O)OCC(=O)Nc2ccccc2C(F)(F)F)cc1	–	-75	–	–	–	–
Cc1cc(C)nc(-n2ncc3c2CC(c2cccc(Cl)c2)CC3=O)n1 (stereo unspecified)	5.6µM	-89	–	–	?	–
COc1cc(C(=O)ONC(=O)c2ccc(OC(F)F)cc2)cc(OC)c1OC	?	–	–	–	9.2µM	–
Cc1ccc(NCC(=O)N/N=C\c2ccc[nH]2)cc1	3.2µM	–	–	14µM	?	–
CC[C@@]1(c2ccccc2OC)ON(c2ccccc2C(F)(F)F)C1=O	·	?	–	?	·	32µM
CC(=O)NCCNc1ncncc1-c1ccccc1C	·	·	·	·	·	–
Cn1nc(C(=O)Nc2cccc(S(=O)(=O)N3CCCCC3)c2)c2ccccc2c1=O	6.3µM	–	–	?	–	–
SMILES	Marburg entry inh	HCMV antiviral	SARS PLP yeast	HCV inhibitor	Lassa entry inh	FMDV antiviral
CCOC(=O)c1ccc(NC(=O)NCc2ccccc2OC)cc1	–	–	–	11.2µM	·	–
COC(=O)c1cn([C@H]2C[C@@H](C(=O)N3CCCCCC3)N(Cc3ccsc3)C2)nn1	·	·	·	·	·	–
N#Cc1ccsc1NC(=O)CCN1CCN(C(c2ccccc2)c2ccccc2)CC1	10µM	–	–	?	?	–
COc1ccc(Cn2nnnc2C(c2ccccc2Cl)N2CCN(C3CCCC3)CC2)cc1 (stereo unspecified)	?	–	–	–	–	–
Cc1c(C)c2cccnc2c2ncccc12	·	·	–	3.16µM	·	?
Cc1ccc(-c2nnc(N3CCC(C)CC3)c3ccccc23)cc1C	–	–	–	?	–	20µM
CC(=O)c1ccc(OC2(C)CCN(Cc3cc4ccccc4[nH]3)C2)cc1 (stereo unspecified)	·	–	·	·	·	–
CCCCCCCCn1c2c(c(=N)c3ccccc31)CCC2	?	-97	–	2.8µM	?	2.5µM
FC(F)(F)c1cccc(Sc2nc(-c3ccccc3)nnc2C(F)(F)F)c1	–	–	–	–	?	?
COC(=O)c1cccc(NC(=O)Nc2ccc(Cl)c(Cl)c2)c1	–	-100.9	–	·	–	–
COc1ccc(C2Sc3ccccc3N(CCN(C)C)C(=O)C2OC(C)=O)cc1 (stereo unspecified)	·	·	·	·	·	–
Cc1cc(OCCN2CCCCC2)nc2ccccc12	?	–	–	?	–	–
Cc1cccc(OCC(=O)N2CCN(c3nnc(-c4ccccc4)c4ccccc34)CC2)c1	·	–	–	?	·	?
Cc1ccc(NC(=O)C2CCCN2S(=O)(=O)c2cccc3nsnc23)cc1Cl (stereo unspecified)	–	–	·	·	–	?
CCc1nc(N2CCN(C(=O)c3ccccc3)CC2)c(C#N)c2c1COC(C)(C)C2	?	-62	–	?	?	?
CC1CCN(CC(=O)N2CCCc3c2c(=O)oc2ccc(OCc4ccccc4)cc32)CC1	7.08µM	–	–[6.58 µM]	?	0.631µM!	?
COc1cccc(CNC(=O)c2cc(C3CC3)nc3c2cnn3C(C)C)c1	·	–	–	?	·	–
COc1ccc(/C(C)=N/NC(=O)CNC(=O)c2cccs2)cc1OC	·	–	–	–	·	–
CC(Sc1ccccc1)C(=O)N1CCN(S(=O)(=O)c2ccccc2)CC1 (stereo unspecified)	–	-62.7	–	–	–	–
COC(=O)c1cnc(Oc2ccc(NC(=O)NC(=O)c3c(OC)cccc3OC)cc2)cc1C(F)(F)F	1.58µM	-97.9	–	–	?	–
Cc1nc2c(-c3ccccc3)c(C)nn2c(C)c1CCC(=O)N1CCN(c2ccc(F)cc2)CC1	–	–	·	·	–	–
CCOc1ccc(S(=O)(=O)N2CCCC(C(=O)NCc3ccncc3)C2)cc1C (stereo unspecified)	?	-76	–	?	–	–
CC1(C(=O)NS(=O)(=O)Cc2cccc(Cl)c2)CCN1C(=O)C/C=C/c1ccccc1 (stereo unspecified)	·	–	·	·	·	–
CCOC(=O)c1cc(S(=O)(=O)N2CCN(c3ccc(F)cc3)CC2)[nH]n1	·	–	·	·	–	–
